Measurements taken from the supplement of paper PMC11732987, “Enantioselective OTUD7B fragment discovery through chemoproteomics screening and high-throughput optimisation” (Communications Chemistry, 2025).

Columns and labels:
Assay in all cases: log2 ratio of Biotin-Ahx-Ub-VS probe labelling (fragment/DMSO); higher = less target engagement (more negative = stronger competition), active = hit call of the paper (q ≤ 0.05, log2 ratio ≤ -1)
Conditions in all cases: compound concentration: 200 uM; treatment time: 3 h
ALG13 = molecular target: T1, ALG13 (UniProt Q9NP73)
T1 sequence (whole entry): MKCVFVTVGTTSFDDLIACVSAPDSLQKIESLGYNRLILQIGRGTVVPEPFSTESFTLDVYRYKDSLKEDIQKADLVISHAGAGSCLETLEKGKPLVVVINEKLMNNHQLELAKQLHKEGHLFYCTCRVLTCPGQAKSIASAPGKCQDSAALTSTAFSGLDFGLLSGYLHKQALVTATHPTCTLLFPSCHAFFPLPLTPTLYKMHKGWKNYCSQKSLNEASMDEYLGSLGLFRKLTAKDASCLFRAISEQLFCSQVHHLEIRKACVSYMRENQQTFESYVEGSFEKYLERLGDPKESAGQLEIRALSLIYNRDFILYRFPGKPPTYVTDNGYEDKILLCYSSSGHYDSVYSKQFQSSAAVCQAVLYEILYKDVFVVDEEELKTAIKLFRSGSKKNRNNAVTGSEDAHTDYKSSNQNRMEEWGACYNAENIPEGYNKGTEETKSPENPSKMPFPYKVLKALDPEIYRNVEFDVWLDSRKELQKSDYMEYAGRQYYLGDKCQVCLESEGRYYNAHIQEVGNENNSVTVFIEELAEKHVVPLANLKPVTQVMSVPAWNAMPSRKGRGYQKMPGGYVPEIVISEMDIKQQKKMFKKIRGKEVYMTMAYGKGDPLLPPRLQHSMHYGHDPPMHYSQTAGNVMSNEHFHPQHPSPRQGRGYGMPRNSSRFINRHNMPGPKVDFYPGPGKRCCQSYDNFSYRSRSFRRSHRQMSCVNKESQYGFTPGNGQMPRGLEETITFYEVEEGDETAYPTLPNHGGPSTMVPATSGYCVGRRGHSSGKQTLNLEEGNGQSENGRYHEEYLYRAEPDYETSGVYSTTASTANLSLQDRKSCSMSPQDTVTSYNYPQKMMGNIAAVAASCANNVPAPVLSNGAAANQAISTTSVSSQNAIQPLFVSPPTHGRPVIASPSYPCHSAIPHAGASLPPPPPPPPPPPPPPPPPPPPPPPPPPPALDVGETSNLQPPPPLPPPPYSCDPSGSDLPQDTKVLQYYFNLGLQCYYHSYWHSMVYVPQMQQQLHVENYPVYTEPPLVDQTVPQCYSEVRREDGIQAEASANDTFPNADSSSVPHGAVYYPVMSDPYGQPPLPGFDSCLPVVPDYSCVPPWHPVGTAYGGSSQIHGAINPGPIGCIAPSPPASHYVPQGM
Method in brief: (§1)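 Fragment (200 µM) or vehicle was incubated for 3 h with triplicate HEK293T lysate samples of 495 µg, which were then treated with Biotin-Ahx-Ub-VS at 0.5 µM final for 1 h. Labelled DUBs were enriched on NeutrAvidin, digested with LysC and trypsin, and analysed by diaPASEF LC-MS/MS. Values are average log2 fragment/vehicle ratios from an unpaired t-test on global-median-normalised Spectronaut label-free quantities, using proteins with ≥2 unique peptides.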

ATXN3 = ATXN3 (UniProt P54252)
Method in brief: as §1

BAP1 = molecular target: T2, BAP1 (UniProt Q92560)
T2 sequence (whole entry): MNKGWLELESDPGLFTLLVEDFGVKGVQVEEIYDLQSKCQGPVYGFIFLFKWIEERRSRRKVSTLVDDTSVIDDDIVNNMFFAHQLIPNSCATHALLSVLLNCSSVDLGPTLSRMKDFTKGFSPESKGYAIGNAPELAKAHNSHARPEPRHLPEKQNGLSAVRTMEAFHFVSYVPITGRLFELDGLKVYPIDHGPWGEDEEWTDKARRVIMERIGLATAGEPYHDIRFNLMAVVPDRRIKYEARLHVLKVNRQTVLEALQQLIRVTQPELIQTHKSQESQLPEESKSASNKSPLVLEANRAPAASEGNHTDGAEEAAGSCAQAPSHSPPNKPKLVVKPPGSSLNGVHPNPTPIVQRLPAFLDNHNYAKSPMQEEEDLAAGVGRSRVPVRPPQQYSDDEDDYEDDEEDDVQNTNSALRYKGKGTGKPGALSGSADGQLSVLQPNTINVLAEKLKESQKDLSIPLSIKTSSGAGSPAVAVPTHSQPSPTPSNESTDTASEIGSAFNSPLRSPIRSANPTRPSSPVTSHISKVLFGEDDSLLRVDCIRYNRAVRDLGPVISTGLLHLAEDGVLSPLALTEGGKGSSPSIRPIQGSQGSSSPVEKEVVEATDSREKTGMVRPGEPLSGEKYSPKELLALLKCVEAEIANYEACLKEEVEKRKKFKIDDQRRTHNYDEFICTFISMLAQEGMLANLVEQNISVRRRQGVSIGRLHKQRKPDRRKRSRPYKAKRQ
Method in brief: as §1

EIF3F = EIF3F (UniProt O00303)
Method in brief: as §1

EIF3H = EIF3H (UniProt O15372)
Method in brief: as §1

FAM105A = molecular target: T3, FAM105A (UniProt Q9NUU6)
T3 sequence (whole entry): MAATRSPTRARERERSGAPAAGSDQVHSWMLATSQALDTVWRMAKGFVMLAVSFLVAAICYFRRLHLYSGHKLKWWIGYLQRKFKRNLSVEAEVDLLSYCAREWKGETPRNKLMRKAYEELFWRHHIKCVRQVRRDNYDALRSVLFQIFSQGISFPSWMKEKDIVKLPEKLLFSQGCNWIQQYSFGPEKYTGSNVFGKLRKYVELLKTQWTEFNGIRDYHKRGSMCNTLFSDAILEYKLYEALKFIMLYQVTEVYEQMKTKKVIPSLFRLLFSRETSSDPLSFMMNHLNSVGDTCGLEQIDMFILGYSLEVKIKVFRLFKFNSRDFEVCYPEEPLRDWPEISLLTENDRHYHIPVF
Method in brief: as §1

OTUB1 = OTUB1 (UniProt Q96FW1)
Method in brief: as §1

OTUD4 = molecular target: T4, OTUD4 (UniProt Q01804)
T4 sequence (whole entry): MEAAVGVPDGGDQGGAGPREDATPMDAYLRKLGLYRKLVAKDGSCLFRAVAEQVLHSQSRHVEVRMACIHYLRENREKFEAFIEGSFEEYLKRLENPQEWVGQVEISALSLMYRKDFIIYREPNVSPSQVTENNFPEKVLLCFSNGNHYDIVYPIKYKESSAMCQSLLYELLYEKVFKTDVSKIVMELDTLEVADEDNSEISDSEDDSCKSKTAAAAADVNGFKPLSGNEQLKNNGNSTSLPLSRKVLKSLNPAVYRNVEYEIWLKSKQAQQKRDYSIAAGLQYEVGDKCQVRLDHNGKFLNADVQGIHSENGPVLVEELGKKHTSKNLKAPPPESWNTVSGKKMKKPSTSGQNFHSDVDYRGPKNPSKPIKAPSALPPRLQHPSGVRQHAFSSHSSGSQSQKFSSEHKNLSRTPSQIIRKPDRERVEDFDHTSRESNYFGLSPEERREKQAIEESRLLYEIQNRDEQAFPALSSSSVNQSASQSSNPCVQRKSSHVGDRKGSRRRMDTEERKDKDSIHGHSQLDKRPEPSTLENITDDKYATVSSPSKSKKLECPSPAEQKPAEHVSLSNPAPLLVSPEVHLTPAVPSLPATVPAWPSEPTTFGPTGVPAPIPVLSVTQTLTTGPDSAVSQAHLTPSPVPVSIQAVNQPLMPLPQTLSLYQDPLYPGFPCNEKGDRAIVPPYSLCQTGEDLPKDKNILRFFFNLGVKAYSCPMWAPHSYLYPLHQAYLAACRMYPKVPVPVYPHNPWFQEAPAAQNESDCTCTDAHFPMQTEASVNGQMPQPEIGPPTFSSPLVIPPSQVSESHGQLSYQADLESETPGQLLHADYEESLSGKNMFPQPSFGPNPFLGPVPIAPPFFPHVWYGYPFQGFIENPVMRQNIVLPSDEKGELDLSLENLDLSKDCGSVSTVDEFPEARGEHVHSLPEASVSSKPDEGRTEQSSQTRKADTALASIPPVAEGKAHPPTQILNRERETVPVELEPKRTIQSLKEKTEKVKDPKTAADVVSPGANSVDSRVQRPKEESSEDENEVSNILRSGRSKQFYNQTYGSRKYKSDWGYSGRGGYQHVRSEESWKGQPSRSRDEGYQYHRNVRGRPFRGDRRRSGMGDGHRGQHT
Method in brief: as §1

OTUD5 = molecular target: T5, OTUD5 (UniProt Q96G74)
T5 sequence (whole entry): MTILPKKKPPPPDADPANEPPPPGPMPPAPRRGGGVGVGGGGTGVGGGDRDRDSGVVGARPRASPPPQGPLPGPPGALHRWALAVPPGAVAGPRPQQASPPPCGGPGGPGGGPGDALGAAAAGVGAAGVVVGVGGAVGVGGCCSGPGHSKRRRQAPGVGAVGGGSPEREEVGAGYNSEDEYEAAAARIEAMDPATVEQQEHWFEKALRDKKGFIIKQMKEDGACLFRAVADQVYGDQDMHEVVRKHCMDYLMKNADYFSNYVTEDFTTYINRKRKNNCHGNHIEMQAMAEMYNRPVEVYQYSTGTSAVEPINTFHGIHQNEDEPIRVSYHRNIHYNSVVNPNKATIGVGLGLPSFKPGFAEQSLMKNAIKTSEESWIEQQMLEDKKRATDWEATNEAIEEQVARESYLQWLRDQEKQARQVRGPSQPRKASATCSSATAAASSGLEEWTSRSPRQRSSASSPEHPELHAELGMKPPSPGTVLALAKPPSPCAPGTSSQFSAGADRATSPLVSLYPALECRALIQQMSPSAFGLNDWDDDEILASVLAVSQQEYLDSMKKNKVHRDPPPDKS
Method in brief: as §1

Measured: log2 ratio of Biotin-Ahx-Ub-VS probe labelling

EIF3F, sequence (O00303 whole entry): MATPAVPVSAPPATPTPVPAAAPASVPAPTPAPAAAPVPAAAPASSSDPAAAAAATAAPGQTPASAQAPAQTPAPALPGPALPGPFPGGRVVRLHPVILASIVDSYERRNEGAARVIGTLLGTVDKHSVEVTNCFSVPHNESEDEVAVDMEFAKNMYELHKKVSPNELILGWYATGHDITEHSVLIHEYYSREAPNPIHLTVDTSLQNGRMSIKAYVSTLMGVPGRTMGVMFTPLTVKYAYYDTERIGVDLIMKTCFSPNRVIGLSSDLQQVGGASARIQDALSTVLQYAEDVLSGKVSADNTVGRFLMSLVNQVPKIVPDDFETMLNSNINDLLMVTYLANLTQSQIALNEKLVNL
ATXN3, sequence (P54252 whole entry): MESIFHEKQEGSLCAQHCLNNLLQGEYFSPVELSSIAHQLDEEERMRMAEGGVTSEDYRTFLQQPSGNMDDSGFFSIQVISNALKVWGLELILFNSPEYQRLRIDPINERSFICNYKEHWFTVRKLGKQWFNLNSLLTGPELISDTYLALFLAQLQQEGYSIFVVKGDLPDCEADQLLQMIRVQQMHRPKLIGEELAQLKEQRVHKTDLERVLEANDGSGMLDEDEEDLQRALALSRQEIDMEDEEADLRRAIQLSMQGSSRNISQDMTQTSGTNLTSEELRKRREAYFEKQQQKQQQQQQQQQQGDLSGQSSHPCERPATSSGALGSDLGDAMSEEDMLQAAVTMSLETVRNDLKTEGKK
OTUB1, sequence (Q96FW1 whole entry): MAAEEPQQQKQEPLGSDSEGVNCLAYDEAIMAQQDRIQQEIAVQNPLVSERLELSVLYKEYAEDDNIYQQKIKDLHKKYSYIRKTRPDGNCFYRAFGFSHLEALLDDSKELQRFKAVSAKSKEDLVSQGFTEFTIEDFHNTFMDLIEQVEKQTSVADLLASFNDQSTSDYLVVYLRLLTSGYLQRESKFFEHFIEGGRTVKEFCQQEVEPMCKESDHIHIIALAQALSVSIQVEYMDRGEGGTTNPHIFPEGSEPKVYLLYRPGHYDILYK
EIF3H, sequence (O15372 whole entry): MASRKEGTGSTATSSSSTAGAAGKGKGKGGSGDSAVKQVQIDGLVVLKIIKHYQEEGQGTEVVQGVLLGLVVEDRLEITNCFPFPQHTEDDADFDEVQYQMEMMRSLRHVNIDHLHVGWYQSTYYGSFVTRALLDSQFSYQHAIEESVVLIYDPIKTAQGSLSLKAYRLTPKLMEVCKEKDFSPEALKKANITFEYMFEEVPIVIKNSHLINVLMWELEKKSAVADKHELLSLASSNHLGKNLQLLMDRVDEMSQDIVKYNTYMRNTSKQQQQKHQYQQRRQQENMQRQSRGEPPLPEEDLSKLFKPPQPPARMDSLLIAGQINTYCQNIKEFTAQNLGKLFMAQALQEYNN

O=C(CCl)Nc1cccc(NC(=O)c2ccccc2)c1
inactive: ALG13 0.117 | ATXN3 0.278 | EIF3F -0.291 | EIF3H 0.304 | FAM105A -0.516 | OTUB1 -0.202 | OTUD4 0.39 | OTUD5 -0.0636
active: BAP1 -3.32
